Measurements reported in the supplement of paper PMC8728848.
Only a selection was taken, and the strongest signals are over-represented in it overall.

Assays:
Test in all cases: glycan array binding signal (z-score within array); higher = stronger binding
Settings in all cases: glycan notation: IUPAC condensed, linker removed
[1] = target: Fuc(a1-2)Gal(b1-3)GalNAc(b1-3)Gal(a1-4)Gal(b1-4)Glc
Procedure, shortened: (§1)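 Columns mapping to the same glycan were averaged after glycan names were converted to IUPAC-condensed notation. The data come from 3228 arrays in the Consortium for Functional Glycomics database, limited to those with an available protein sequence. Binding is reported as a within-array Z-score averaged across arrays of one protein sequence and across linkers.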

[2] = target: Fuc(a1-2)Gal(b1-3)GlcNAc(b1-2)Man(a1-3)[Fuc(a1-2)Gal(b1-3)GlcNAc(b1-2)Man(a1-6)]Man(b1-4)GlcNAc(b1-4)[Fuc(a1-6)]GlcNAc
Procedure, shortened: as §1

[3] = target: Fuc(a1-2)Gal(b1-4)GlcNAc(b1-2)[Fuc(a1-2)Gal(b1-4)GlcNAc(b1-4)]Man(a1-3)[Fuc(a1-2)Gal(b1-4)GlcNAc(b1-2)Man(a1-6)]Man(b1-4)GlcNAc(b1-4)GlcNAc
Procedure, shortened: as §1

[4] = target: Fuc(a1-2)Gal(b1-4)[Fuc(a1-3)]GlcNAc(b1-2)Man(a1-3)[Fuc(a1-2)Gal(b1-4)[Fuc(a1-3)]GlcNAc(b1-2)Man(a1-6)]Man(b1-4)GlcNAc(b1-4)[Fuc(a1-6)]GlcNAc
Procedure, shortened: as §1

[5] = target: Fuc(a1-2)Gal(b1-4)[Fuc(a1-3)]GlcNAc(b1-3)Gal(b1-4)[Fuc(a1-3)]GlcNAc(b1-3)Gal(b1-4)[Fuc(a1-3)]GlcNAc
Procedure, shortened: as §1

[6] = target: Fuc(a1-2)Gal(b1-4)[Fuc(a1-3)]GlcNAc(b1-3)[Neu5Ac(a2-6)Gal(b1-4)GlcNAc(b1-6)]Gal(b1-4)Glc
Procedure, shortened: as §1

[7] = target: Fuc(a1-2)[Gal(a1-3)]Gal(b1-4)GlcNAc(b1-2)Man(a1-3)[Fuc(a1-2)[Gal(a1-3)]Gal(b1-4)GlcNAc(b1-2)Man(a1-6)]Man(b1-4)GlcNAc(b1-4)GlcNAc
Procedure, shortened: as §1

[8] = target: Fuc(a1-2)[GalNAc(a1-3)]Gal(b1-3)GalNAc(b1-3)Gal(a1-4)Gal(b1-4)Glc
Procedure, shortened: as §1

[9] = target: Fuc(a1-2)[GalNAc(a1-4)]Gal(b1-4)GlcNAc
Procedure, shortened: as §1

[10] = target: Fuc(a1-3)[Gal(b1-4)]GlcNAc(b1-6)GalNAc
Procedure, shortened: as §1

Gal(a1-4)GlcNAc = target: Gal(a1-4)GlcNAc
Procedure, shortened: as §1

[11] = target: Gal(b1-3)GlcNAc(a1-6)Gal(b1-4)GlcNAc
Procedure, shortened: as §1

[12] = target: Gal(b1-3)GlcNAc(b1-2)Man(a1-3)[Gal(b1-3)GlcNAc(b1-2)Man(a1-6)]Man(b1-4)GlcNAc(b1-4)GlcNAc
Procedure, shortened: as §1

[13] = target: Gal(b1-3)GlcNAc(b1-3)Gal(b1-4)GlcNAc(b1-6)[Gal(b1-3)GlcNAc(b1-3)]Gal(b1-4)Glc
Procedure, shortened: as §1

[14] = target: Gal(b1-3)GlcNAc(b1-3)Gal(b1-4)[Fuc(a1-3)]GlcNAc(b1-6)[Gal(b1-3)GlcNAc(b1-3)]Gal(b1-4)Glc
Procedure, shortened: as §1

[15] = target: Gal(b1-4)GlcNAc(b1-2)Man(a1-3)[Gal(b1-4)GlcNAc(b1-2)Man(a1-6)][GlcNAc(b1-4)]Man(b1-4)GlcNAc(b1-4)[Fuc(a1-6)]GlcNAc
Procedure, shortened: as §1

[16] = target: Gal(b1-4)GlcNAc(b1-2)Man(a1-3)[Man(a1-6)]Man(b1-4)GlcNAc(b1-4)GlcNAc
Procedure, shortened: as §1

[17] = target: Gal(b1-4)GlcNAc(b1-2)Man(a1-6)[GlcNAc(b1-2)Man(a1-3)]Man(b1-4)GlcNAc(b1-4)GlcNAc
Procedure, shortened: as §1

[18] = target: Gal(b1-4)GlcNAc(b1-2)[Gal(b1-4)GlcNAc(b1-4)]Man(a1-3)[Gal(b1-4)GlcNAc(b1-2)[Gal(b1-4)GlcNAc(b1-6)]Man(a1-6)]Man(b1-4)GlcNAc(b1-4)GlcNAc
Procedure, shortened: as §1

[19] = target: Gal(b1-4)GlcNAc(b1-3)Gal(b1-4)GlcNAc(b1-2)[Gal(b1-4)GlcNAc(b1-3)Gal(b1-4)GlcNAc(b1-6)]Man(a1-6)[Gal(b1-4)GlcNAc(b1-3)Gal(b1-4)GlcNAc(b1-2)Man(a1-3)]Man(b1-4)GlcNAc(b1-4)[Fuc(a1-6)]GlcNAc
Procedure, shortened: as §1

[20] = target: Gal(b1-4)GlcNAc(b1-3)Gal(b1-4)GlcNAc(b1-3)Gal(b1-4)GlcNAc(b1-2)[Gal(b1-4)GlcNAc(b1-3)Gal(b1-4)GlcNAc(b1-3)Gal(b1-4)GlcNAc(b1-6)]Man(a1-6)[Gal(b1-4)GlcNAc(b1-3)Gal(b1-4)GlcNAc(b1-3)Gal(b1-4)GlcNAc(b1-2)Man(a1-3)]Man(b1-4)GlcNAc(b1-4)[Fuc(a1-6)]GlcNAc
Procedure, shortened: as §1

[21] = target: Gal(b1-4)GlcNAc(b1-3)Gal(b1-4)GlcNAc(b1-3)Gal(b1-4)GlcNAc(b1-3)Gal(b1-4)GlcNAc(b1-3)Gal(b1-4)GlcNAc(b1-2)Man(a1-3)[Gal(b1-4)GlcNAc(b1-3)Gal(b1-4)GlcNAc(b1-3)Gal(b1-4)GlcNAc(b1-3)Gal(b1-4)GlcNAc(b1-3)Gal(b1-4)GlcNAc(b1-2)Man(a1-6)]Man(b1-4)GlcNAc(b1-4)[Fuc(a1-6)]GlcNAc
Procedure, shortened: as §1

[22] = target: Gal(b1-4)GlcNAc(b1-3)Gal(b1-4)GlcNAc(b1-3)Gal(b1-4)GlcNAc(b1-3)Gal(b1-4)GlcNAc(b1-3)Gal(b1-4)GlcNAc(b1-2)[Gal(b1-4)GlcNAc(b1-3)Gal(b1-4)GlcNAc(b1-3)Gal(b1-4)GlcNAc(b1-3)Gal(b1-4)GlcNAc(b1-3)Gal(b1-4)GlcNAc(b1-6)]Man(a1-6)[Gal(b1-4)GlcNAc(b1-3)Gal(b1-4)GlcNAc(b1-3)Gal(b1-4)GlcNAc(b1-3)Gal(b1-4)GlcNAc(b1-3)Gal(b1-4)GlcNAc(b1-2)Man(a1-3)]Man(b1-4)GlcNAc(b1-4)[Fuc(a1-6)]GlcNAc
Procedure, shortened: as §1

[23] = target: Gal(b1-4)GlcNAc(b1-3)Gal(b1-4)GlcNAc(b1-3)GalNAc
Procedure, shortened: as §1

[24] = target: Gal(b1-4)GlcNAc(b1-3)Gal(b1-4)GlcNAc(b1-6)[Gal(b1-3)]GalNAc
Procedure, shortened: as §1

[25] = target: Gal(b1-4)GlcNAc(b1-3)Gal(b1-4)[Fuc(a1-3)]GlcNAc(b1-3)Gal(b1-4)[Fuc(a1-3)]GlcNAc
Procedure, shortened: as §1

[26] = target: Gal(b1-4)GlcNAc(b1-3)GalNAc
Procedure, shortened: as §1

[27] = target: Gal(b1-4)GlcNAc(b1-3)[Fuc(a1-3)GlcNAc(b1-6)]Gal(b1-4)Glc
Procedure, shortened: as §1

Gal3S(b1-4)Glc = target: Gal3S(b1-4)Glc
Procedure, shortened: as §1

Gal4S6S(b1-4)GlcNAc = target: Gal4S6S(b1-4)GlcNAc
Procedure, shortened: as §1

B1: Awp3 (Candida glabrata), B4UN32 (protein)
chain: MISFVTLLAILGLLSISWADQTVRSVAGDQRVTDPVIVGDNSILDYYGGSNYDFSNNFEIGRGTLYIGKESYFSSFQSAPTDVPNSFHLLIKNTNNLQNNGQFIIENIKRHANQCSNSSIQVFPINFQNDGEFEIISGGVEGRCCLPTSVIAPQNFLNNGKFYYKVLTDTGSIYSGSCMQNVDIGASTTTTVNNNLWEFTGSINAQINGAVSGAAQINLDGSNMFVNANTFSGQVVNLINGGSFLQTSDPLSNIVVINGLGTSDTGVTSIAVKGKGKSFTYNPSSGIVKLTTVEGKTYAYQIGCGYNTKKFITNNDSGASYESADNFFVLTYSEPYSPQTCQLENSSIFSSNFISTSTSSSSSSSSASSLPSSMSSSLPSSLSSSLSSSLSSSMSSSMSSLFIIPPPYTTTRSSGSSIIDTEIVSFYSTTDSPGHTITGTTTTTLYGPHTHSSVSTPSSSSESSTTSNSSIESSSLPHTSVSSTPESSITPSSNTISSSPTSDFSSVQSSSIMESSSVVASSSVINSSSIVDSSSSSASSLPSSMSSSLSSSMSSSLPSSMSSSLSSSLSSSLSSSMSSSMSSLFIIPPPYTTTRSSGSSIIDTEIVSFYSTTDSPGHTITGTTTTTLYGPHTHSSVSTPSSSSESSTTSNSSIESSSLPHTSVSSTPESSITPSSNTISSSPTSDFSSVQSSSIMESSSVVASSSVINSSSIVDSSSSSASSLPSSMPSSLPSSMSSSLSSSMSSSLSSSLSSSLSSSMSSSMSSLFIIPPPYTTTRSSGSSIIDTEIVSFYSTTDSPGHTITGTTTTTLYGPHTHSSVSTPSSSSESSTTSNSSIESSSLPHTSVSSTPESSITPSSNTISSSPTSDFSSVQSSSIMESSSVVASSSATQSSSVINSSSIVDSSSSSASSLPSSMPSSLPSSLSSSLSSSLSSSMSSSMSSLFIIPPPYTTTRSSGSSIIDTEIVSFYSTTDSPGHTITGTTTTTLYESSIYSSSSSTIQESELSNTSRTTMTSNSSVSISSTSSRSSFSNTKSSTIVISQSASLPDSKTDIILSTSSNIGYSSRSLLSDLGTSISDSDIHHSVLHSTESYSSNESGTNPFTSIASLSNFIPESSSHTSTALGSENSVISSDILTTMSHPVATNSGDKPTTPKRSEQVSTTMTSSGPTPDTSSFDTDGMSAYSRPEFTTNSLEVNKSSTSQLGNNKQTFSNLQLESTRPHSENEVDNNTRLLQSIQQSSTYGTNNVNPLSPTGSISIPLTEDGQGDNNNWNSPATNDLCTQISFNLTATTITVTDRITITDSIHDISSEVITSYIYQTIVDQKTVTQTVDGKSLANKMSSIPKPSSRSLIQPQPPVAIELQEGAASTSRVSLVSLFISIILVLL
- glycan array binding signal (z-score) [1]: 2.34
- glycan array binding signal (z-score) [2]: 1.49
- glycan array binding signal (z-score) [3]: 3.23
- glycan array binding signal (z-score) [4]: -0.693
- glycan array binding signal (z-score) [5]: 1.19
- glycan array binding signal (z-score) [6]: -1.1
- glycan array binding signal (z-score) [7]: 2.45
- glycan array binding signal (z-score) [8]: 2.28
- glycan array binding signal (z-score) [9]: -0.218
- glycan array binding signal (z-score) [10]: 0.39
- glycan array binding signal (z-score) (Gal(a1-4)GlcNAc): 2.25
- glycan array binding signal (z-score) [11]: 0.259
- glycan array binding signal (z-score) [12]: 2.55
- glycan array binding signal (z-score) [13]: 1.3
- glycan array binding signal (z-score) [14]: 2.48
- glycan array binding signal (z-score) [15]: 1.4
- glycan array binding signal (z-score) [16]: -0.338
- glycan array binding signal (z-score) [17]: 0.07
- glycan array binding signal (z-score) [18]: -0.258
- glycan array binding signal (z-score) [19]: -1.19
- glycan array binding signal (z-score) [20]: 1.96
- glycan array binding signal (z-score) [21]: 0.113
- glycan array binding signal (z-score) [22]: -0.313
- glycan array binding signal (z-score) [23]: 1.03
- glycan array binding signal (z-score) [24]: -0.292
- glycan array binding signal (z-score) [25]: 0.452
- glycan array binding signal (z-score) [26]: -0.074
- glycan array binding signal (z-score) [27]: -0.665
- glycan array binding signal (z-score) (Gal3S(b1-4)Glc): -0.288
- glycan array binding signal (z-score) (Gal4S6S(b1-4)GlcNAc): 0.372
